Compounds with a hit are over-represented: about 12% of the library has one in this group of screens.
AMA1-RON2 inh: disrupts binding of P. falciparum AMA1 to RON2; AlphaScreen AMA1-biotinylated RON2 peptide binding; Potency, µM (doses to about 58.2 µM), actives largely listed as inhibitors; actives 0.2% (n = 360,000); AID 720542; also: nearly all actives have a fitted effect of over 45% in size
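AMA1 (3D7) with his tag at 25 nM final met compounds first, then biotinylated RON2 peptide at 25 nM; detection used donor plus acceptor beads, 10 µg/mL apiece, read by AlphaScreen after 30 min at room temperature.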
Pf growth 96h: inhibits malaria parasite growth, 96 h; P. falciparum luciferase reporter growth, 96 h; Potency, µM (titrated, usually from 28.7 µM), most hits filed as inhibitors; actives 6.9% (n = 320,000); AID 504834
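Compounds incubated with erythrocytes infected by luciferase-expressing P. falciparum (2% hematocrit, 0.05% parasitemia final) for 96 hours, 37 C in 5% CO2. Growth inhibition scored as decreased luciferase luminescence.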
SARS PLP yeast: inhibitors of SARS-CoV papain-like protease in yeast. Potency, µM (series often up to 32.9 µM), actives largely listed as activators. S. cerevisiae expressing SARS-CoV PLpro, growth rescue. actives 0.19% (n = 330,000). AID 485353; calls by dose curve; also: nearly all actives have a fitted effect of over 55% in size
HCV inhibitor: blocks hepatitis C virus; Huh7.5.1 HCVcc-Cre infection, luciferase reporter, 44 h; Potency, µM (doses to about 41.8 µM), most hits filed as inhibitors; actives 3.4% (n = 340,000); AID 651820
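Infectious HCV cell culture screen: compound-treated cells (1,000/well, pre-plated 4 h) are infected with HCVcc-Cre at roughly 0.5 moi and grown 44 h. Infection is quantified by luciferase signal after 15 min substrate incubation at room temperature.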
Pf growth 48h: inhibits P. falciparum growth in the first generation, 48 h; P. falciparum luciferase growth in erythrocytes, 48 h; Potency, µM (titrated, usually from 28.7 µM), actives largely listed as inhibitors; actives 5.9% (n = 310,000); AID 504832
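Luciferase-expressing P. falciparum in infected erythrocytes (2% hematocrit, 0.1% parasitemia final) in RPMI 1640/0.5% Albumax were exposed to compound for 48 hours at 37 C, 5% CO2; growth read as luminescence.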
NS1 inh: blocks influenza NS1 protein function | Potency, µM (top dose mostly 46.1 µM) | AID 2326 | actives 0.4% (n = 270,000); calls by dose curve; also: actives are rising curves; nearly all actives have a fitted effect of over 50% in size
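A cell-based growth assay was used: compounds that relieve NS1-induced slow growth of budding yeast raise OD600. Assay medium was yeast nitrogen base with ammonium sulphate and -URA supplement, pH 6.0, with 2% galactose.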
Each line names hits and unclear results; the compound was inactive in the other large screens. Unless noted, calls follow the shape of the dose curve; as a rule, active = well fitted curve in the direction sought with a large enough effect; inconclusive = small, poorly fitted or top-dose-only effect, or another doubt; inactive = no such curve, though single readings can be large; an effect the other way counts as inactive or inconclusive.

COc1ccc(/C=C/c2nc3ccccc3c(=O)o2)cc1	none
CN(C)c1ccc(-c2sc(Nc3ccccc3)n[n+]2-c2ccc(F)cc2)cc1	Pf growth 96h inconclusive, HCV inhibitor inconclusive
CCC1Sc2ccc(S(=O)(=O)Nc3ccc(OC)cc3)cc2NC1=O (configuration not stated)	Pf growth 96h inconclusive
COCC(=O)Nc1sc2c(c1C(=O)OC)CCCC2	HCV inhibitor 7.1µM
Cc1ccc(S(=O)(=O)c2nc(-c3ccccc3)oc2N2CCC(C(N)=O)CC2)cc1	Pf growth 96h 13.1µM, Pf growth 48h inconclusive
CCCCc1cc(=O)oc2cc(C)cc(OC(C)C(=O)NCc3cccnc3)c12 (configuration not stated)	Pf growth 96h 16.5µM, HCV inhibitor inconclusive, Pf growth 48h inconclusive
CCCCC(=O)NC(c1ccc(N(C)C)cc1)c1ccc2cccnc2c1O (configuration not stated)	SARS PLP yeast inconclusive, HCV inhibitor 3.98µM, Pf growth 48h inconclusive
COc1ccc(C(=O)NNC(=S)NC(=O)c2cc(-c3ccccc3)nc3ccccc23)cc1	HCV inhibitor inconclusive
COc1cc(Cl)c(C)cc1NC(=O)CN1CCN(C(=O)C2CC2)CC1	Pf growth 96h inconclusive, HCV inhibitor inconclusive, Pf growth 48h inconclusive (no result: NS1 inh)
CC(=O)N/C(=C\c1ccccc1)C(=O)OC/C=C/c1ccccc1	none
CC1(C)OC(=O)C=C(CC2NS(=O)(=O)OC3CCCCC23)O1 (configuration not stated)	HCV inhibitor 2.5µM
CC(C)(C)OC(=O)[C@H](C1N[C@@H](C(=O)O)C(C)(C)S1)N1C(=O)c2ccccc2C1=O (some centres not stated)	none (no result: AMA1-RON2 inh, Pf growth 96h, SARS PLP yeast, HCV inhibitor, Pf growth 48h)
Cc1ccc(C(C)C)c(OCC(=O)Nc2ccc(N3CCOCC3)cc2N2CCOCC2)c1	Pf growth 96h inconclusive, HCV inhibitor 31.6µM, Pf growth 48h inconclusive (no result: NS1 inh)
COc1ccc(C(=O)/C=C/c2ccc(N(C)C)cc2)c(OC)c1	Pf growth 96h 2.1µM, HCV inhibitor inconclusive, Pf growth 48h inconclusive
O=C(NCc1ccco1)C1CCN(C(=O)c2ccc(Cl)cc2Cl)CC1	none
CCc1cc(=O)oc2cc(C)cc(OC(C)C(=O)NCc3ccncc3)c12 (configuration not stated)	Pf growth 96h 9.28µM, HCV inhibitor inconclusive, Pf growth 48h inconclusive
COc1cc(OC)c(NC2c3ccccc3C(=O)N2c2cc(C)ccn2)cc1Cl (configuration not stated)	Pf growth 96h 11.7µM
CC(=O)Nc1cccc(OCC(O)Cn2cnc3ccccc32)c1 (configuration not stated)	none
CCOC(=O)N1CCC(Nc2ncnc3c2cnn3-c2ccc(C)cc2C)CC1	HCV inhibitor 7.1µM
CN(C)c1ccc(N=Cc2cccn2C)cc1	AMA1-RON2 inh 22.4µM, Pf growth 96h inconclusive, HCV inhibitor inconclusive
COCCN(C(=O)CSc1nc2ccccc2c(=O)n1C(C)COC)c1c(N)n(Cc2ccccc2)c(=O)[nH]c1=O (configuration not stated)	Pf growth 48h inconclusive (no result: NS1 inh)
CC(Sc1nnc2ccccn12)C(=O)Nc1ncc(Cl)cc1Cl (configuration not stated)	none
COc1ccc(Cl)c(OC)c1C(=O)NC(=O)Nc1c(F)cc(F)cc1F	Pf growth 96h inconclusive
COCCNC(=S)N1CCCC(CO)C1 (configuration not stated)	none
CSc1ccccc1OCc1cc(C(=O)N[C@H]2CCCCNC2=O)no1	Pf growth 96h inconclusive, Pf growth 48h inconclusive
CCC1Oc2ccc(C)cc2N(CC(=O)N(Cc2ccncc2)Cc2ccco2)C1=O (configuration not stated)	Pf growth 48h 12µM
Cc1ccsc1C(=O)N(C)C1CCS(=O)(=O)C1 (configuration not stated)	none (no result: NS1 inh)
CCCNCc1cc(Br)ccc1OCC(=O)NCCc1ccccc1	Pf growth 96h 12µM, SARS PLP yeast inconclusive, HCV inhibitor inconclusive, Pf growth 48h 13µM
O=C(O)C/C(=C\c1ccccc1)C(=O)O	none (no result: AMA1-RON2 inh, Pf growth 96h, SARS PLP yeast, HCV inhibitor, Pf growth 48h)
O=C(Cn1c(=O)oc2cc(S(=O)(=O)N3CCCC3)ccc21)N1CCN(c2ccccn2)CC1	Pf growth 96h 11.7µM, HCV inhibitor inconclusive
Cc1ccc(S(=O)(=O)NCCC(=O)NC2CCC(C)CC2)cc1 (configuration not stated)	Pf growth 96h inconclusive (no result: NS1 inh)
N#Cc1c(NC(=O)C(=O)NCCCN2CCOCC2)sc2c1CCC2	Pf growth 96h inconclusive, Pf growth 48h inconclusive
COc1ccc(CN(C)C(=O)CSc2nnc(C3CC3)n2C2CC2)cc1	none (no result: NS1 inh)
NC(=NCCc1c[nH]c2ccccc12)NC(=O)c1ccc(F)cc1	Pf growth 96h inconclusive, Pf growth 48h inconclusive
Cc1ccc(/C=C(\C#N)C(=O)Nc2c(C)cccc2C)s1	Pf growth 96h 7.4µM (no result: Pf growth 48h)
O=C(NC1CC1)c1cccc2c1C(=O)c1ccc(N3CCC(Cc4ccccc4)CC3)cc1S2(=O)=O	HCV inhibitor 10µM (no result: Pf growth 96h, Pf growth 48h, NS1 inh)
CCN(CC)CCCN(C(=O)c1cccs1)c1nc(-c2ccc(OC)cc2)cs1	HCV inhibitor 11.2µM, Pf growth 48h 13.1µM
COc1ccc(N2CCN(c3ncnc4scc(-c5ccc(C)cc5)c34)CC2)cc1	Pf growth 96h inconclusive, HCV inhibitor inconclusive, Pf growth 48h inconclusive
N#Cc1nc(-c2ccc(OCc3ccc(Cl)cc3)cc2)oc1N1CCOCC1	Pf growth 96h 10.4µM, SARS PLP yeast inconclusive, HCV inhibitor inconclusive
Cc1ncc(CO)c(CO)c1O	none (no result: SARS PLP yeast, NS1 inh)
N#Cc1nc(NCC(F)F)nc(Nc2cc(F)cc(F)c2)n1	Pf growth 96h inconclusive, Pf growth 48h 10.4µM (no result: AMA1-RON2 inh, HCV inhibitor, NS1 inh)
O=C1c2ccccc2-c2onc3ccc(NCCCn4ccnc4)c1c23	AMA1-RON2 inh 24µM, Pf growth 96h 13µM, HCV inhibitor 13µM (no result: Pf growth 48h)
CC(C)C(=O)N1CCN(c2ccc(NC(=O)c3cccs3)cc2Cl)CC1	HCV inhibitor 10µM, Pf growth 48h inconclusive
c1ccc(-c2csc3ncnc(N4CCOCC4)c23)cc1	none
Cc1cccc(NC(=O)CSc2nc(=O)n(CCCN3CCOCC3)c3c2CCCC3)c1	Pf growth 96h inconclusive, Pf growth 48h inconclusive (no result: SARS PLP yeast, NS1 inh)
Cc1cc(C(=O)Nc2ccc(C)c(C)c2)n(-c2ccccc2)n1	none
CC(=O)OC(COC1C[C@@H]2CC[C@@]1(C)C2(C)C)C[N+]1(C)CCCCC1 (some centres not stated)	Pf growth 96h 2.9µM, Pf growth 48h 3.3µM
O=C(Nc1cccc(F)c1)N(Cc1ccc(Cl)cc1)CC(O)C(F)(F)F (configuration not stated)	Pf growth 96h 2.6µM, HCV inhibitor 11µM, Pf growth 48h 8.3µM
